# IL-1B inflam inh – inflammasome signaling inhibition, IL-1 beta readout; THP-1 LPS/ATP IL-1B secretion, AlphaLISA, 16 h; stronger effect = lower value; activity change, % at 57.5 µM; 360,000 compounds, 4.7% hits; in the data active = activity change below about -50%; inconclusive = mostly about -30% to -49%; also: % is scaled to controls: 0 for no effect and ±100 for the full control effect
#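 THP-1 cells pretreated 1 hr with compounds (up to 57.5 uM final), then stimulated with LPS (250 ng/mL final) plus ATP (1.25 mM final); secreted IL-1B measured by AlphaLISA after 16 hr, decreased signal indicating inhibition.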
# TGFb inhibitor – TGF-b pathway inhibition | 410,000 compounds, 1.2% hits | Potency, µM (titrated, usually from 46.1 µM), without a hit: at the top dose activity, negative = inhibition, most hits filed as inhibitors | HepG2 CAGA-GFP TGF-b/SMAD3 reporter, GFP fluorescence, 18 h; TGF-beta stimulated, 500 pg/mL final; also: potency is read from the fitted curve at half-maximal effect; % is scaled to controls: 0 for no effect and ±100 for the full control effect; nearly all actives have a fitted effect of over 65% in size
#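 Read-out: total well GFP (ex488/em500-530) summed from mean per-cell fluorescence. Cells: HEPG2 CAGA-GFP, 1% FBS DMEM, 18 h at 37 degrees C with 500 pg/mL final TGF-beta. Unstimulated wells served as the full-inhibition control; stimulated DMSO wells = 0%.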
# TDP1 cell CPT – DT40-hTDP1 cell growth loss with CPT; chicken DT40 Tdp1-/-;hTDP1 cells + 20 nM CPT, ATP luminescence, 48 h; Potency, µM (highest dose often 46.2 µM), for the others: at the top dose activity change, negative = growth inhibition, most hits filed as inhibitors; 420,000 compounds, 12% hits; AID 686979; also: potency is read from the fitted curve at half-maximal effect; % is scaled to controls: 0 for no effect and ±100 for the full control effect; nearly all actives have a fitted effect of over 55% in size
#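 Chicken DT40 Tdp1-/- cells stably complemented with human TDP1 were seeded at 400 cells/well in medium containing 20 nM camptothecin, exposed to pin-transferred compounds, and grown at 37 °C for at least 48 hr. Viability was read as ATP luminescence.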
# HepG2 tox-1 – counter-screen for TGF-b inhibitors: cytotoxicity in HepG2 cells; Potency, µM (titrated, usually from 46.1 µM), for inactives: top-dose activity change, negative = cytotoxicity, actives largely listed as cytotoxic; HepG2 CAGA-GFP viability, ATP luminescence, 18 h; 410,000 compounds, 0.76% hits; also: potency is read from the fitted curve at half-maximal effect
#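 CellTiter-Glo luminescence gave cytotoxicity after 18 hours at 37 degrees C. The cells were HepG2 CAGA-GFP in 1% FBS DMEM, stimulated with 500 pg/mL TGF-beta after compound addition. %Activity was normalised to no-cell wells (complete cell-killing) and DMSO (no toxicity), and curves were fitted and classified.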
# TDP1 cell noCPT – qHTS for Inhibitors of human tyrosyl-DNA phosphodiesterase 1 (TDP1): qHTS in cells in absence of CPT; DT40 Tdp1-/- hTDP1 cells, no CPT, ATP luminescence, 48 h; Potency, µM (series often up to 46.2 µM), inactives show top-dose activity change, negative = growth inhibition, hits mostly inhibitors; 420,000 compounds, 15% hits; AID 686978, 2013; also: potency is read from the fitted curve at half-maximal effect; % is scaled to controls: 0 for no effect and ±100 for the full control effect; nearly all actives have a fitted effect of over 55% in size
#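 Camptothecin absent (DMSO only). Human TDP1-complemented DT40 knockout cells, 400 cells/well, 37 °C for minimum 48 hr; ATP measured via CellTiter-Glo, 30 min dark incubation, luminescence.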
# TDP1 block – inhibitors of human tyrosyl-DNA phosphodiesterase TDP1 | Q9NUW8 | Potency, µM (titrated, usually from 130 µM), for inactives: at the highest dose activity change, negative = inhibition, usual class: inhibitors | recombinant TDP1, AlphaScreen DNA substrate cleavage | AID 485290 | 350,000 compounds, 0.28% hits; also: potency is read from the fitted curve at half-maximal effect; % is scaled to controls: 0 for no effect and ±100 for the full control effect; nearly all actives have a fitted effect of over 40% in size
# Target sequence (Q9NUW8 whole entry, looked up): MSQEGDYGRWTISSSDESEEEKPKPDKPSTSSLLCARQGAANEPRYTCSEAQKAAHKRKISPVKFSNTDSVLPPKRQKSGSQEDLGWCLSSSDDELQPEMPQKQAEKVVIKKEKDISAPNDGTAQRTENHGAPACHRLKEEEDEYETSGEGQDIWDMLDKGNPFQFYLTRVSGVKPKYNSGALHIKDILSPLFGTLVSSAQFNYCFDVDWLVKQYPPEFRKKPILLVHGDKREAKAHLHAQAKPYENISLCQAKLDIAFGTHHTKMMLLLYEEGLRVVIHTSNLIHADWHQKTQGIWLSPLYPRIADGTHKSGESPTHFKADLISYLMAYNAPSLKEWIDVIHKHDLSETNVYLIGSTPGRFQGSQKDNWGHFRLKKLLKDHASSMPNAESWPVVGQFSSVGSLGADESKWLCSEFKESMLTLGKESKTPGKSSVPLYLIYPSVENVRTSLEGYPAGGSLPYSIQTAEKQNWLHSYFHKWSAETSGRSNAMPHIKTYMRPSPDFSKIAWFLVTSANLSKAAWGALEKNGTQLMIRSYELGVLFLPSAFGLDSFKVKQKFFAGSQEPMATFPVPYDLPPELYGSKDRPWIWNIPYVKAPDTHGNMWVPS
#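 E. coli-derived human Tdp1, 1 nM final. Cpd preinc 15 min RT; substrate 15 nM final, 5 min RT; AS bead mix 10 ug/ml final, 10 min RT. Signal loss = tyrosine-FITC cleavage. No-enzyme wells = max signal.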
# TGFb CAGA inh – TGF-b pathway inhibition, cherry-pick retest | HepG2 CAGA-GFP TGF-b reporter, GFP fluorescence, 18 h; cells stimulated with TGF-beta, 500 pg/mL | Potency, µM (doses to about 46.1 µM), inactives show at the top dose activity, negative = inhibition, hits mostly inhibitors | 1,600 compounds, 63% hits | shares compounds with TGFb inhibitor; also: potency is read from the fitted curve at half-maximal effect; % is scaled to controls: 0 for no effect and ±100 for the full control effect; nearly all actives have a fitted effect of over 65% in size
# HepG2 tox-2 – counter-screen for TGF-b inhibitors: cytotoxicity in HepG2 cells. shares compounds with TGFb inhibitor. HepG2 CAGA-GFP viability, ATP luminescence, 18 h; cells stimulated with TGF-beta, 500 pg/mL. Potency, µM (highest dose often 46.1 µM), without a hit: at the top dose activity, negative = cytotoxicity, actives largely listed as inhibitors. 1,600 compounds, 27% hits; also: potency is read from the fitted curve at half-maximal effect; % is scaled to controls: 0 for no effect and ±100 for the full control effect; nearly all actives have a fitted effect of over 70% in size
# TGFb CCL64 inh – blocks TGF-b signaling in CCL64 reporter cells | shares compounds with TGFb inhibitor | CCL64 CAGA-GFP reporter, TGF-b stimulated, GFP fluorescence, 18 h | Potency, µM (highest dose often 46.1 µM), without a hit: at the highest dose activity, negative = inhibition, actives largely listed as inhibitors | 1,600 compounds, 41% hits; also: potency is read from the fitted curve at half-maximal effect; nearly all actives have a fitted effect of over 65% in size
# COP TGFb inh – blocks TGF-b signaling in HepG2 COP reporter; shares compounds with TGFb inhibitor; 1,600 compounds, 3% hits; Potency, µM (titrated, usually from 46.1 µM), without a hit: at the top dose activity, negative = inhibition, actives largely listed as inhibitors; HepG2 COP-GFP TGF-b reporter, GFP fluorescence, 18 h; cells stimulated by added recombinant TGF-beta; also: potency is read from the fitted curve at half-maximal effect; nearly all actives have a fitted effect of over 70% in size
# * hit, by the source's call; ? = inconclusive; / = no result given; [ ] = remark or other dose. Hits are enriched below; roughly 18% of the tested compounds scored in any of these assays. Unless noted, calls follow the shape of the dose curve; as a rule, active = well fitted curve in the direction sought with a large enough effect; inconclusive = small, poorly fitted or top-dose-only effect, or another doubt; inactive = no such curve, though single readings can be large; an effect the other way counts as inactive or inconclusive.
SMILES,IL-1B inflam inh,TGFb inhibitor,TDP1 cell CPT,HepG2 tox-1,TDP1 cell noCPT,TDP1 block,TGFb CAGA inh,HepG2 tox-2,TGFb CCL64 inh,COP TGFb inh
Cc1cccc(C)c1-n1nnnc1C(c1cc2ccccc2o1)N1CCC(n2c(=O)[nH]c3ccccc32)CC1 (stereo unspecified),-23,7.1µM*,1.5µM*,-8%,1.3µM*,/,5.8µM*,?,5.8µM*,21%
N#Cc1cc2c(nc1SCC(=O)Nc1cccc(C(F)(F)F)c1)C1CCN2CC1,/,2%,/,-17%,/,5%,/,/,/,/
c1ccc(C2c3ccccc3-n3nncc3CN2CC2CCCCC2)cc1 (stereo unspecified),16,11µM*,?,-10%,?,/,18µM*,?,26µM*,26%
C[N+]1(CCC(C(N)=O)(c2ccccc2)c2ccccc2)CCCCC1,/,/,-7%,/,-16%,/,/,/,/,/
COC1=C[C@H]2C3=C([C@H]2C1=O)[C@H](NC(C)=O)CCc1cc(OC)c(OC)c(OC)c13,/,/,/,/,/,7%[56.1 µM],/,/,/,/
O=c1[nH]c2ccccc2n1C1CCN(C(c2cccc3ccccc23)c2nnnn2Cc2ccccc2)CC1 (stereo unspecified),?,16µM*,12µM*,-23%,8.2µM*,/,6.5µM*,-7%,?,2%
O=c1c2ccccc2nc(/C=C\c2ccccc2F)n1-c1ccc(O)cc1,/,-2%,?,-20%,?,8%,/,/,/,/
COc1ccc(-n2nnnc2C(c2ccccc2)N2CCC(n3c(=O)[nH]c4ccccc43)CC2)cc1 (stereo unspecified),?,8.9µM*,16µM*,-2%,15µM*,/,?,?,?,58%
COc1cc2c(cc1O)C[C@H]1c3c(cc(O)c(OC)c3-2)CCN1C,0,30%,-2%,2%,-2%,2%[21 µM],/,/,/,/
CC12CCC3C(CCC4(O)CC(O)CCC34C=NO)C1(O)CCC2C1=COC(=O)C1 (stereo unspecified),-104*,1µM*,16µM*,-43%,8.2µM*,/,12µM*,1µM*,0.29µM*,57%
O=C(Nc1ccc(F)cc1)Oc1ccc[nH]c1=O,?,0%,?,6%,?,-3%,/,/,/,/
Nc1nc(F)nc2c1ncn2[C@@H]1O[C@H](CO)[C@@H](O)[C@H]1O,-74*,0.79µM*,0.058µM*,-37%,0.16µM*,/,0.58µM*,0.46µM*,1.2µM*,25%
COC1CC(C)C(OC)c2cc(O)cc(c2O)NC(=O)C(C)=CC=CC(C)C(OC(N)=O)C(C)=CC(C)C1OC (stereo unspecified),-101*,7.1µM*,0.092µM*,1%,0.15µM*,/,0.52µM*,5.2µM*,4.1µM*,22%
C=C(C)[C@@]12OC3(c4ccccc4)O[C@@H]1C1[C@@H]4O[C@]4(CO)[C@@H](O)[C@]4(O)C(=O)C(C)=C[C@H]4[C@@]1(O3)[C@H](C)[C@H]2OC(=O)/C=C/C=C/c1ccccc1 (stereo partly specified),97,-98%,16µM*,-87%,3.3µM*,/,?,?,?,-6%
O=C1NCN(c2ccccc2)C12CCN(C(c1cccs1)c1nnnn1-c1ccc3c(c1)OCCO3)CC2 (stereo unspecified),-3,13µM*,18µM*,21%,16µM*,/,?,-27%,10µM*,53%
Nc1nc(F)nc2c1ncn2[C@@H]1O[C@H](CO)[C@@H](O)[C@@H]1O,82,0.5µM*,0.21µM*,-38%,0.16µM*,-3%,0.46µM*,0.46µM*,-33%,42%
O=c1[nH]c2ccccc2n1C1CCN(C(c2ccccc2OC(F)(F)F)c2nnnn2-c2ccc3c(c2)OCCO3)CC1 (stereo unspecified),-56*,8.9µM*,7.3µM*,-56%,4.6µM*,/,?,?,8.2µM*,38%
NC(=O)c1ccc(NC(=O)c2cccn(Cc3ccccc3)c2=O)cc1,/,-24%,-4%,-7%,?,0%,/,/,/,/
OCC(O)Cc1ccc2c(c1)OCO2 (stereo unspecified),/,/,-2%,/,-18%,8%[56.1 µM],/,/,/,/
CCCCN=C[C@]12CCC(O)CC1(O)CCC1[C@@H]2CC[C@]2(C)[C@H](C3C=CC(=O)O3)CCC12O (stereo partly specified),-76*,3.5µM*,?,-68%,16µM*,/,?,1.2µM*,1.5µM*,41%
O=C1NCN(c2ccccc2)C12CCN(C(c1ccccc1)c1nnnn1-c1ccc3c(c1)OCCO3)CC2 (stereo unspecified),0,?,?,-6%,?,/,/,/,/,/
CN(C(=O)COc1nc2ccccc2s1)c1ccccc1,/,/,/,/,/,2%,/,/,/,/
